From PubChem BioAssay AID800 (PCMD, 2007) come the findings set out here.

A word on the inhibition: it is the drop in the measured response relative to a control, in per cent.

Molecules are shown by their SMILES. Screen size: about 220,000 compounds; about 650 (0.3%) were called active. Many of the other results were omitted from the sample, so actives are more common in it than they were. Values without a mark were called inactive. No stated cut-off is given here; in the data, active means inhibition above about 40%; inactive means the rest.

Coagulation factor XII (Homo sapiens), sequence (P00748 20-372 limits assumed): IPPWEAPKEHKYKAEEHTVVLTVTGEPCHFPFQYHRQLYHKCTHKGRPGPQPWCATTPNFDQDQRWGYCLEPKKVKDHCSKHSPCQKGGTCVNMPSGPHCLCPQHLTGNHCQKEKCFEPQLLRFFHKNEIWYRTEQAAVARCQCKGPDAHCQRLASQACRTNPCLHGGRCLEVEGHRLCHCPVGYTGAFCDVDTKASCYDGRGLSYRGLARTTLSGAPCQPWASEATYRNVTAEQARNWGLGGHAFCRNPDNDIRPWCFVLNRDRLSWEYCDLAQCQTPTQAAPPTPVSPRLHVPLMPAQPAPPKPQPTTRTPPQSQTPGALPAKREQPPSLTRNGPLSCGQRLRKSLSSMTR
Coagulation factor XII (Homo sapiens), sequence (P00748 373-615 limits assumed): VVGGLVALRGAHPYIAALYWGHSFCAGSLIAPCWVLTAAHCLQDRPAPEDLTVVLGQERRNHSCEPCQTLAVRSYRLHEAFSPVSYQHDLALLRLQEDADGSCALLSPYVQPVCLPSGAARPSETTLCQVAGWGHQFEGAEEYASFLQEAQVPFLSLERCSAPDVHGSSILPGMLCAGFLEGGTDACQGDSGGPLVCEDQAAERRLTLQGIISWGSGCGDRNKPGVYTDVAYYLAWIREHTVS

This test has as its target Coagulation factor XII (Homo sapiens) (UniProt P00748). The test is described as follows: human FXIIa protease inhibitors, primary screen, biochemical, 1536-well (AID 800).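 Further: 0% = enzyme with no compound and 100% = blank without enzyme.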 The settings on record: purified FXIIa, Boc-QGR-AMC fluorogenic substrate, 2 h; at 5 µM; active compounds read high.
Take `Cc1cc(-n2cnc(-c3cn(C)nc3C)n2)no1`: the inhibition was 11.1%.

As for `COc1ccccc1C1CCN(C(=S)Nc2ccc(Br)cc2)CC1`, the inhibition is 3.05%.

Take `O=C(Cc1ccccc1)Nc1c(Cl)ccc2nsnc12`: the inhibition is 2.05%.

With `NC(=O)CC(NC(=O)Cc1cccc2ccccc12)c1ccc(NCc2cc(F)ccc2F)c([N+](=O)[O-])c1` (centres undefined), the inhibition is 3.78%.

As for `Cc1cccc(NC(=O)c2cc(N3C(=O)CCC3=O)ccc2Cl)n1`, the inhibition was 50.5% (active).

Regarding `CC(C)=CCc1c(O)c(CC=C(C)C)c2occ(-c3ccc(O)cc3)c(=O)c2c1O`, the inhibition was 7.17%.

Regarding `CCOC(=O)NNc1cc(C(F)(F)F)ccn1`, the inhibition was 9.46%.

`CN(Cc1ccccn1)Cc1nc(-c2ccc(Cl)cc2)no1`: the inhibition is 103% (active).

Regarding `Cc1ccc(NNC(=O)c2cccs2)cc1Cl`, the inhibition is 8.48%.

Consider `O=C(NC1CC1)C1=C[C@H](c2c[nH]c3ccccc23)C[C@H](OCc2ccc(CO)cc2)O1`, for which the inhibition is 1.62%.

Turning to `O=C(O)CCn1c(O)c(C=C2N=c3ccccc3=N2)sc1=S`, the inhibition was 12.8%.

On to `CCc1ccc[n+](-c2nc([O-])sc2C=O)c1`, for which the inhibition was 9.94%.

With `CSc1nnc(SCc2nc3sc(C(=O)O)c(C)c3c(=O)[nH]2)s1`, the inhibition is 10.1%.

With `CN(c1ccc(OCC(=O)NC2=NCCS2)cc1)S(=O)(=O)c1ccc(F)cc1`, the inhibition was 7.4%.

On to `Cc1noc(C)c1C(=O)OCC(=O)N1CCN(S(=O)(=O)c2ccc3ccccc3c2)CC1`, for which the inhibition was 1.83%.

With `COc1cc(OC)c2ccc(=O)oc2c1C(CCN1CCN(c2ccccc2)CC1)c1ccc2c(c1)OCO2` (centres undefined), the inhibition was 7.95%.

On to `COc1ccc(CN(Cc2ccc(OC)cc2)C(=O)c2cccs2)cc1`, for which the inhibition is 45.5% (active).

For `O=C(Nc1ccc(N2CCN(C(=O)c3ccccc3)CC2)c(Cl)c1)c1ncn[nH]1`, the inhibition was 7.54%.

On to `C=CCC1(C#N)C(=S)NC(C)=C(C(=O)OCC)C1c1ccccc1` (centres undefined), for which the inhibition was 6.96%.

Turning to `CCCCC1=CC2=CC(=O)C(C)(OC(=O)CC)C(=O)C2=CN1CCCOC(C)C` (centres undefined), the inhibition is 7.98%.

For the compound `O=C(Nc1cccnc1Oc1ncnc2cc(Cl)ccc12)c1ccc(F)cc1`, the inhibition is 0.47%.

Regarding `COCc1cc(=O)[nH]c(-c2ccc(C(F)(F)F)cc2)n1`, the inhibition was 8.57%.

`CCOC(=O)c1cn(CC)c2cc(F)c(F)cc2c1=O`: the inhibition was 4.45%.

As to `FC(F)(F)c1ccnc(Oc2ccc(C3=NCCS3)cc2)c1`, the inhibition was 9.29%.

On to `COc1ccc(C(CC(=O)N2CCN(c3ccccc3)CC2)c2c(O)cc(OC)cc2OC)cc1` (centres undefined), for which the inhibition is 1.72%.

Consider `S=c1[nH]nc(-c2cc(-c3ccccc3)n[nH]2)n1/N=C/c1c2ccccc2cc2ccccc12`, for which the inhibition is 8.1%.

Consider `O=C(Cn1cnc2cc([N+](=O)[O-])ccc2c1=O)NC(=O)NCc1ccccc1`, for which the inhibition is 1.31%.

For `O=C(COC(=O)CCc1nc2ccccc2c(=O)[nH]1)Nc1ccc(N2CCOCC2)cc1`, the inhibition is 1.95%.

As for `Cc1ccc(S(=O)(=O)NC(=O)N2CCCN(Cc3ccc(F)cc3)CC2)cc1`, the inhibition is 3.56%.

With `CCCC[C@@H]1CN=C(N)N1CCc1cc(C(F)(F)F)cc(C(F)(F)F)c1`, the inhibition is 2.17%.

As to `Cc1cnc(NC(=O)c2ccccn2)s1`, the inhibition was 7.08%.

Take `CN=C1C=C/C(=N/N=c2\ccn(O)cc2C)C=C1C`: the inhibition was 12.1%.

With `CC/C(=N\NC(=S)NC(C)C)c1ccc(OC(F)F)cc1`, the inhibition is 52.2% (active).

Take `CSc1nc(C)nc(C2CC2)c1C#N`: the inhibition was 1.66%.

`c1ccc(-n2cccc2)c(N2CCCCC2)c1`: the inhibition is 46.9% (active).

With `CCc1nnc(NC(=O)CCN(c2ccc(C)cc2)S(=O)(=O)c2ccccc2)s1`, the inhibition was 49.2% (active).

With `CC1=NNC(=O)C1CC(=O)N/N=C/c1ccncc1` (centres undefined), the inhibition is 2.75%.

With `CC(C)S(=O)(=O)c1csc(NC(=O)Nc2ccc(Cl)cc2)c1Cl`, the inhibition is 6.02%.

Take `CN(C)c1ccnc2sc3c(=O)n(Cc4ccccc4)cnc3c12`: the inhibition is 2.78%.

In the case of `Cc1cc(NC(=O)c2cccc(N3C(=O)CCC3=O)c2)no1`, the inhibition was 16.7%.

`COc1cccc(NC(=O)CS(=O)(=O)c2cn(CC(=O)N3CCOCC3)c3ccccc23)c1`: the inhibition was 2.47%.

Regarding `O=C(CN1C(=O)CC(c2ccccc2)=Nc2ccccc21)NC1CCCCC1`, the inhibition was 12.2%.

Turning to `CC1CC(C)(C)n2c(O)c(N=NC(N)=S)c3cccc1c32` (centres undefined), the inhibition was 30.2%.

On to `CC(C)c1nc(SCC(=O)NC(=O)NC(C)(C)C)n[nH]1`, for which the inhibition is 12.8%.

For `CC(C)c1ccc(NC(=S)NC2CC3C=CC2C3)cc1` (centres undefined), the inhibition is 3.63%.

Consider `CCOCC(=O)Nc1sc2c(c1C(=O)OCC)CCCC2`, for which the inhibition was 5.03%.

As for `C/C(=N/NC(=O)CC(=O)N/N=C(\C)c1ccc([N+](=O)[O-])cc1)c1ccc([N+](=O)[O-])cc1`, the inhibition is 6.83%.

Regarding `CCOC(=O)CSc1nc(C)c(Oc2ccc(Cl)cc2Cl)c(=O)[nH]1`, the inhibition was 10.3%.

Turning to `Cc1nc(=O)c(-c2ccccc2)c(C)n1-c1ccc(Br)cc1`, the inhibition is 7.02%.

On to `C=C1CCN([C@H](C(=O)NCc2cc(OC)c(OC)c(OC)c2)C(C)C)S(=O)(=O)c2ccccc21`, for which the inhibition was 4.35%.

Take `N#Cc1c(NCCO)ccc([N+](=O)[O-])c1NCCO`: the inhibition was 12.3%.

For `COC(=O)c1ccc(-c2noc(CN(Cc3ccccn3)CC3CCCO3)n2)cc1` (centres undefined), the inhibition is 14.6%.

Turning to `COc1ccc(SC[C@H](Cc2ccccc2)N2CCN(CCc3ccccc3)CCC2=O)cc1`, the inhibition is 9.1%.

Take `O=C(CS(=O)(=O)c1cn(Cc2ccc(Cl)cc2)c2ccccc12)N1CCOCC1`: the inhibition was 45.4% (active).

As for `Cc1nc(Cl)c(C#N)c2c1CCCC2`, the inhibition was 2.37%.

`C[C@H](NC(=O)c1nc[nH]c1C(=O)N[C@@H](C)C(=O)OC(C)(C)C)C(=O)OC(C)(C)C`: the inhibition was 12.4%.

For the compound `O=C(CSC(=S)N1CCCCC1)c1c(F)cccc1F`, the inhibition is 6.72%.

For the compound `O=C(Nc1cccc(S(=O)(=O)NC2=NCCC2)c1)C1CCCCC1`, the inhibition is 14.4%.

`COc1ccc2oc(N)c(C=O)c(=O)c2c1`: the inhibition was 8.71%.

As to `O=C1CCC(=O)N(O)CCCCCNC(=O)CCC(=O)N(O)CCCCCNC(=O)CCC(=O)N(O)CCCCCN1`, the inhibition was 6.14%.

As for `COc1ccc(Cl)cc1S(=O)(=O)N1CCC(O)(c2ccc(Cl)cc2)CC1`, the inhibition was 3.43%.

As to `Cc1nn2c(NCCN(C)C)c3c(nc2c1-c1ccccc1)CCC3`, the inhibition is 10.3%.

As for `CCN(CC(=O)Nc1ccc(S(=O)(=O)N2CCCC2)cc1)CC(=O)Nc1cccc(OC)c1`, the inhibition is 3.63%.

As for `CCOc1ccc(C2c3[nH]c4ccccc4c3CCN2Cc2cccn2-c2ncccn2)cc1` (centres undefined), the inhibition is 4.53%.

On to `Cc1ccc(Nc2c3c(nc4ccccc24)CCC3)cc1`, for which the inhibition was 9.63%.

In the case of `O=c1[nH]nc(SCCS(=O)(=O)c2ccc(F)cc2)n1-c1ccccc1C(F)(F)F`, the inhibition is 6.99%.

On to `O=C(NCc1ccc2c(c1)OCO2)c1sccc1Br`, for which the inhibition was 8.69%.

As to `CC(NC(=S)Nc1ccc(OC(F)F)cc1)c1ccc(F)cc1` (centres undefined), the inhibition is 10.5%.

Take `Cc1nc(N)[nH]c(=O)c1Oc1cccc(C(F)(F)F)c1`: the inhibition was 3.61%.

In the case of `CCN1CC(CN(C)Cc2nc(-c3ccc(Cl)cc3)no2)CC1=O` (centres undefined), the inhibition was 7.51%.

In the case of `CCN(CC)CCC(c1ccc2c(c1)OCO2)c1c(OC)cc(OC)c2c(-c3ccccc3)cc(=O)oc12` (centres undefined), the inhibition is 8.45%.

As to `CSCC[C@H](NC(=O)NC1CCCC1)C(=O)O`, the inhibition is 0.35%.

Consider `CCNc1nc(Oc2ccc(C(=O)OC)cc2)nc(N2CCOCC2)n1`, for which the inhibition is 9.71%.

As for `CC(C)(C)C(=O)Nc1c(Br)c(C2CC2)nn1-c1ccccc1`, the inhibition is 6.88%.

On to `NC(=O)C1=C[C@@H](c2csc3ccccc23)C[C@@H](OCc2ccc(CO)cc2)O1`, for which the inhibition is 5.57%.

As to `O=C(NN1C(=O)C2CCCCC2C1=O)c1ccco1` (centres undefined), the inhibition is 5.14%.

As to `CCC1SC(CC)C(=O)N(CC(=O)NC2CCCCC2)C1=O` (centres undefined), the inhibition is 101% (active).

For `Cc1ccc2c(c1)nnc1nnc(SCC(=O)O)n12`, the inhibition is 5.33%.

Take `O=c1cc(CCl)nc2scc(-c3ccccc3)n12`: the inhibition was 6.87%.

As for `COC(=O)CCCC1=CC2=CC(=O)C(C)(OC(=O)c3cccs3)C(=O)C2=CN1CC(C)C` (centres undefined), the inhibition is 7.73%.

Take `C=C(C)C(=O)Nc1cccc(C2=NOC3(C2)C[C@H](C(N)=O)N(C(=O)C(c2ccccc2)c2ccccc2)C3)c1` (some centres undefined): the inhibition was 0.36%.

Consider `CCc1cccc(CC)c1NC(=S)Nc1ccc2cn[nH]c2c1`, for which the inhibition was 10%.

For `COC(=O)c1cc(S(=O)(=O)N2CCC(C(N)=O)CC2)oc1C`, the inhibition was 1.7%.

Turning to `CC1(C)CC(=O)C=C(Nc2ccccc2)C1`, the inhibition is 6.92%.

As to `CCc1nnc(NC(=O)CCC(=O)O)s1`, the inhibition was 13.2%.

Consider `CC(C)(C)NC(=O)/C(=C/c1cccnc1)NC(=O)c1ccco1`, for which the inhibition was 15.3%.

Take `CCOCCn1c(-c2ccccc2)nc2ccccc21`: the inhibition is 9.94%.

`COc1ccc(CCNC(=O)Cn2c(=O)n(CC3CCCO3)c(=O)c3ccccc32)cc1OC` (centres undefined): the inhibition is -8.44%.

In the case of `COc1ccc(CNC(=O)C2CC(c3ccc(C(F)(F)F)cc3)=NO2)cc1` (centres undefined), the inhibition is 7.68%.

Consider `Fc1ccc(-c2csc(-c3ccc(C4SCCS4)cc3)n2)cc1F`, for which the inhibition is 7.1%.

Turning to `CC(=O)c1ccc(NC(=O)C2CC(=O)Nc3nc4ccccc4n32)cc1` (centres undefined), the inhibition was 8.34%.

With `CCOC(=O)c1c(N)sc2c1CCCC2=O`, the inhibition is 5.97%.

Turning to `O=C(NNS(=O)(=O)c1ccccc1C(F)(F)F)c1cc2ncc(C(F)(F)F)cc2s1`, the inhibition was 9.81%.

On to `CCCc1c(C(=O)Nc2ccc(F)cc2)cnn1-c1ccccc1`, for which the inhibition is -0.53%.

Take `C#CCOCCOCCOCCNc1nc(N2CCN(C(=O)[C@H](CCC(=O)O)n3cc(C(N)CO)nn3)CC2)nc(N2CCN(C(=O)[C@H](CCCCN)n3cc(C(N)CC(C)C)nn3)CC2)n1` (some centres undefined): the inhibition is 5.53%.

Regarding `CCC/C(C)=N\Nc1nc2c(c(=O)n(C)c(=O)n2C)n1C`, the inhibition is 5.02%.

`CCOC(=O)CC1C(=O)NCCN1c1nc2c(C)cccn2c(=O)c1/C=C1\SC(=S)N(C(C)CC)C1=O` (centres undefined): the inhibition was 14%.

As to `Cc1ccc(Nc2nc(N)nc(CSc3nnc(C)s3)n2)cc1`, the inhibition is 4.96%.

As to `CCOC(=O)c1c(NC(=O)c2ccc(Br)o2)sc2c1CCCC2`, the inhibition was 44% (active).
